Assay results as given in PubChem BioAssay AID493123 (National Center for Advancing Translational Sciences (NCATS), 2011).
Activity calls are given as the source filed them. No rule for the calls is given here.

Experiment: Concentration response confirmation assay for small molecule inhibitors of Shiga toxin
Details: cell-based concentration response; series mostly up to 76.6 µM

Row | SMILES | outcome
1 | CCN1C(=O)/C(=C/c2ccc(OC)c(OC)c2)N=C1SCC(=O)NCc1ccco1 | inactive
2 | CN(C)S(=O)(=O)c1ccc(C(=O)Nc2ccc(CN3CCCC3)cc2)cc1 | inactive
3 | CCn1c2ccccc2c2cc(NC(=O)c3cccc([N+](=O)[O-])c3)ccc21 | inactive
4 | C=CCNC(=O)c1ccc(C)c(Br)c1 | inactive
5 | CC1CCC/C=C/C2CC(O)CC2C(O)/C=C/C(=O)O1 (stereo not drawn) | inactive
6 | Cc1cccc(NC(=O)CCN2C(=O)c3ccccc3S2(=O)=O)c1C | inactive
7 | O=C(CC(c1ccccc1)c1cc(Cl)ccc1O)N1CCCC1 (stereo not drawn) | inactive
8 | COc1ccc(C(C)(C)C)cc1NC(=O)c1ccc2c(c1)SC1=NS(=O)(=O)CCN12 | inactive
